Measured values: ChEMBL document CHEMBL3988442, “University of Dundee, Small-Polar-MMV Screening Library” (2021)
Hit rate of the full screen: of about 53,000 compounds, about 900 (1.7%) showed an effect of 50% or more. The full list was thinned out, with strong results kept by preference.

Test system: Mycobacterium tuberculosis
Test: Cornell - Phenotypic assay to identify agents that inhibit growth of Mycobacterium tuberculosis
Type: functional
Set-up: scale not given: direction of the effect not stated beside the values
Conditions: 10 mM as filed; unlikely as a test dose

| SMILES | Percent Effect [%] |
| --- | --- |
| CCC1CNCc2cc3c(C)ccc(C)c3nc2O1 (stereo not given) | 61.63 |
| COC(=O)c1ccc(C(=O)NCC(O)c2cccn2C)cc1 (stereo not given) | 64.24 |
| COc1ccc(-c2cc(C3CCCNC3)ccn2)cc1.Cl (stereo not given) | 13.34 |
| Cc1cccc(NC(C)C(=O)Nc2nccs2)c1 (stereo not given) | 6.251 |
| CCC(C(=O)Nc1ccc2nc(C)oc2c1)N1CCCC1=O (stereo not given) | -18.53 |
| CCc1c(O)nc(SC(C)CC)n(-c2ccccc2)c1=O (stereo not given) | 96.76 |
| CN(Cc1ccco1)[C@@H]1CN(Cc2cccs2)C[C@@H]2CCCO[C@@H]21.O=C(O)C(F)(F)F.O=C(O)C(F)(F)F | 3.22 |
| COc1cc(-n2cc(CCO)cn2)ccc1NC(C)=O | 12.75 |
| COc1cccc(-c2noc3c2CN(c2nc(C)ncc2C)CC3)c1 | 77.03 |
| CC(C)c1cc2c(s1)NC(c1ccccn1)NC2=O (stereo not given) | -1.811 |
| COc1ccc(C2CC(=O)Nc3nc(N4CCOCC4)sc32)c(OC)c1 (stereo not given) | 45.08 |
| CO[C@H]1CN(c2ccccc2)S(=O)(=O)[C@@]12CCN(Cc1ccccc1)C2 | 6.335 |
| CC(C)n1ccc(-c2cc(C(=O)NC3CC3)c3ccccn23)n1 | -20.13 |
| CCC(Nc1nc(C(C)C)nc2c1cnn2C)c1ccncc1 (stereo not given) | 25.2 |
| CNCCCNc1nc(C2CCCC2)nc2c1cnn2C | 15.27 |
| O=C(CN(Cc1ccccc1)CC1CCOCC1)NC(=O)NC1CC1 | 16.06 |
| CC1c2ncc(COCC3CC3)n2CCN1C(=O)c1ccn(C)n1 (stereo not given) | 14.69 |
| O=C(NC(CO)CO)c1coc(COc2cccc(F)c2)n1 | -12.31 |
| Cc1ncsc1C(=O)Nc1ccccn1 | 6.488 |
| CN1CCC(c2[nH]ncc2S(C)(=O)=O)CC1 | 6.792 |
| N#CC1COCCN1C(=O)c1ccc2[nH]ccc2c1 (stereo not given) | 10.98 |
| CC(C#N)CN(C)C(=O)CCNC(=O)OC(C)(C)C (stereo not given) | 19.92 |
| CC(NCc1cc(F)ccc1F)c1ccc(OCC(=O)NC2CC2)cc1 (stereo not given) | -52.24 |
| CCN1CCN(c2ccc(NC(C)c3nc(C(C)C)no3)c(C)c2)CC1 (stereo not given) | 73.38 |
| Cc1cc(NCc2cccc(C#N)c2)ccc1C(=O)N(C)C | 22.32 |
| Cc1[nH]/c(=N\C(=O)c2csc(NCC(C)C)n2)sc1C | 105.2 |
| Cc1nc(C)n(C2CCCN(C(=O)Cc3ccc4c(c3)CCC4)C2)n1 (stereo not given) | 13.58 |
| CCc1ccccc1-n1nnc(C(=O)O)c1-c1ccccn1 | 8.629 |
| CC(=O)N1CCc2[nH]cnc2C12CCN(C(=O)Cc1cccs1)CC2 | 5.963 |
| O=C(O)C(F)(F)F.O=C(c1ncccn1)N1C[C@H]2CCC[C@@]2(COc2ccccn2)C1 | -0.9925 |
